The source of these data is PubChem BioAssay (EPA / NIEHS).

Some compounds were tested as several samples or in several runs, with calls that do not always agree. Activity calls are given as the source filed them. Rule for the calls: active = hit-call score of the fitted dose curve at least 0.9, where 1 is the maximum; inactive = score below 0.9.

As usually defined, the AC50 is the concentration giving half of the maximal activity seen.

Assay [1] is described as follows: ATG_M_32_CIS: Attagene CIS-FACTORIAL HepG2 Assay for M32 Transcription Factor (Internal Marker) (AID 2282949).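 Note: background control marker of the multiplexed CIS panel rather than a real target.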 Particulars: HepG2 Attagene cis-factorial M32 reporter, mRNA; actives raise or lower the signal. A digest of the protocol: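 HepG2 transfectants (cis-regulated reporter transcription units) dosed 24 h. Reporter mRNA by RT-PCR plus CE, analysed as gain or loss relative to DMSO.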

Assay [2] in a line: ATG_M_06_CIS: Attagene CIS-FACTORIAL HepG2 Assay for M06 Transcription Factor (Internal Marker) (AID 2282950). The conditions noted are these: HepG2 Attagene CIS-FACTORIAL M06 internal marker reporter; actives raise or lower the signal. A digest of the protocol: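 Fluorescence-labelled RT-PCR products from cis-promoter reporter units, cut with HpaI and resolved by capillary electrophoresis, give the signal. Cells are human HepG2, dosed for 24 h. Serves as background control, fitted relative to DMSO.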

For assay [3], the target named is Hypoxia-inducible factor 1-alpha (Homo sapiens) (UniProt Q16665). The assay can be described thus: ATG_HIF1a_CIS: Attagene CIS-FACTORIAL HepG2 Assay for human Hypoxia Inducible Factor 1 (HIF1A) (AID 2282951). The conditions noted are these: HepG2 Attagene cis-factorial HIF1a reporter transcription; actives raise or lower the signal. In outline:
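Measures endogenous transcription-factor activity through cis-regulated reporter mRNA in HepG2. Cells dosed 24 h; transcripts quantified by RT-PCR with 6-FAM-labelled products separated by capillary electrophoresis; DMSO serves as negative control.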

The target of assay [4] is Hepatocyte nuclear factor 6 (Homo sapiens) (UniProt Q9UBC0). As to the kind of experiment: ATG_HNF6_CIS: Attagene CIS-FACTORIAL HepG2 Assay for human Hepatocyte Nuclear Factor 6 (HNF6) (AID 2282952). The conditions noted are these: HepG2 Attagene cis-factorial HNF6 reporter transcription; actives raise or lower the signal. In outline:
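Readout: fluorescent reporter-transcript fragments resolved by capillary electrophoresis after RT-PCR, reflecting endogenous factor activity in transfected HepG2. Exposure 24 h. Gain or loss of signal fitted bidirectionally against DMSO.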

The nature of assay [5]: ATG_MRE_CIS: Attagene CIS-FACTORIAL HepG2 Assay for human Metal Responsive Element (MRE) (AID 2282954). Particulars: HepG2 MRE cis-reporter transcription, Attagene multiplex; actives raise or lower the signal. In outline:
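Measured here is mRNA induction from an MRE cis-element reporter in HepG2 after 24 h, quantified by fluorescence of labelled RT-PCR products on capillary electrophoresis; gain- and loss-of-signal fits use DMSO as baseline.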

A short description of assay [6]: ATG_PBREM_CIS: Attagene CIS-FACTORIAL HepG2 Assay for human Phenobarbital-responsive Enhancer Module (PBREM) (AID 2282955). Particulars: HepG2 PBREM cis-reporter, Attagene multiplexed transcription; actives raise or lower the signal. A digest of the protocol: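 Fluorescence of labelled reporter cDNA fragments, resolved by capillary electrophoresis, gives mRNA induction in transfected HepG2 cells treated for 24 h; DMSO serves as negative control and baseline.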

Assay [7] has as its target Paired box protein Pax-6 (Homo sapiens) (UniProt P26367). As to the kind of experiment: ATG_Pax6_CIS: Attagene CIS-FACTORIAL HepG2 Assay for human Paired Box 6 (PAX6) (AID 2282956). The conditions noted are these: HepG2 CIS-FACTORIAL PAX6 reporter transcription, RNA readout; actives raise or lower the signal. In outline:
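Readout: reporter transcript fluorescence after RT-PCR and capillary electrophoresis. Cells: HepG2, transiently transfected with cis-regulated MRTUs. Exposure 24 h. Gain or loss of signal fitted bidirectionally relative to DMSO.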

A short description of assay [8]: ATG_PXRE_CIS: Attagene CIS-FACTORIAL HepG2 Assay for human Pregnane X Receptor Element (PXRE) (AID 2282957). The conditions noted are these: HepG2 Attagene CIS-FACTORIAL PXRE reporter, mRNA; actives raise or lower the signal. In outline:
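Read-out: fluorescence of reporter-specific RT-PCR products resolved by capillary electrophoresis, fitted bidirectionally relative to DMSO. Human HepG2 liver cells carried transfected cis-promoter reporter units and were exposed to chemicals for 24 h.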

A short description of assay [9]: ATG_PPRE_CIS: Attagene CIS-FACTORIAL HepG2 Assay for human Peroxisome Proliferator-activated Response Element (PPRE) (AID 2282958). Particulars: HepG2 PPRE cis-element reporter, Attagene transcription factor profiling; actives raise or lower the signal. In outline: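 Cells are first transfected transiently with the multiplexed reporter library, then dosed for 24 h. Total RNA is reverse-transcribed, amplified, fluorescently end-labeled and HpaI-cut before capillary electrophoresis; activity is fitted bidirectionally against DMSO controls.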

In assay [10] the target is Heat shock factor protein 1 (Homo sapiens) (UniProt Q00613). The assay can be described thus: ATG_HSE_CIS: Attagene CIS-FACTORIAL HepG2 Assay for human Heat Shock Transcription Factor 1 (HSE) (AID 2282953). The conditions noted are these: HepG2 HSE cis-reporter, Attagene RNA transcription; actives raise or lower the signal. A digest of the protocol: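 After a 24 h incubation with test chemical, transfected HepG2 cells were harvested for RNA; reporter transcripts were measured by RT-PCR and capillary electrophoresis. Values reflect gain or loss of signal relative to DMSO.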
Sequence of Heat shock factor protein 1 (Homo sapiens) (Q00613 whole entry, looked up): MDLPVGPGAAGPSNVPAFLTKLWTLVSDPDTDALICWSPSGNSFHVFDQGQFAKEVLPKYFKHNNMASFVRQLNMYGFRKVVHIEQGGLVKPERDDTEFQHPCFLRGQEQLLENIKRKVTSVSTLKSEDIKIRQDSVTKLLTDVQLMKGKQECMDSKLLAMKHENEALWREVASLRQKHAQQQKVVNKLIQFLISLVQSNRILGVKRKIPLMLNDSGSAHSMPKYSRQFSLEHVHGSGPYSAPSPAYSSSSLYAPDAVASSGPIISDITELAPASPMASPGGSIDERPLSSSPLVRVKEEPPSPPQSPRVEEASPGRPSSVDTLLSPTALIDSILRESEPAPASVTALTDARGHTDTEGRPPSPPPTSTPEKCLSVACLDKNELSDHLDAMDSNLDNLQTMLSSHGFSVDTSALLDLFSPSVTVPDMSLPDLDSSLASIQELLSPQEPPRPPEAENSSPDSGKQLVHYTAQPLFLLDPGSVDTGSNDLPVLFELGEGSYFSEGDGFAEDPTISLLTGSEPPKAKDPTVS

Sequence of Hepatocyte nuclear factor 6 (Homo sapiens) (Q9UBC0 whole entry, looked up, the tested form may be a part): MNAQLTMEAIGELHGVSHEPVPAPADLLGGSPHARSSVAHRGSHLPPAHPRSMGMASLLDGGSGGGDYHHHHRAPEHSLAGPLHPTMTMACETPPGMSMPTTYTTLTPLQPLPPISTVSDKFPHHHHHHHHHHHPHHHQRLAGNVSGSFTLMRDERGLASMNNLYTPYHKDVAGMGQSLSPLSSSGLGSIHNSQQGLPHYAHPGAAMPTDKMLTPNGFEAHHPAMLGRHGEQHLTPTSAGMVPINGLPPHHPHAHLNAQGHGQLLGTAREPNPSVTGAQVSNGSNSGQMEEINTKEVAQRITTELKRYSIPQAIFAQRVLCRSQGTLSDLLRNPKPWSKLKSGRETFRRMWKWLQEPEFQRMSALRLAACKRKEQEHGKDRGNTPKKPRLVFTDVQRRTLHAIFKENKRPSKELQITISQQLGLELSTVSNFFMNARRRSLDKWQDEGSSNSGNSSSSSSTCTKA
Sequence of Paired box protein Pax-6 (Homo sapiens) (P26367 whole entry, looked up): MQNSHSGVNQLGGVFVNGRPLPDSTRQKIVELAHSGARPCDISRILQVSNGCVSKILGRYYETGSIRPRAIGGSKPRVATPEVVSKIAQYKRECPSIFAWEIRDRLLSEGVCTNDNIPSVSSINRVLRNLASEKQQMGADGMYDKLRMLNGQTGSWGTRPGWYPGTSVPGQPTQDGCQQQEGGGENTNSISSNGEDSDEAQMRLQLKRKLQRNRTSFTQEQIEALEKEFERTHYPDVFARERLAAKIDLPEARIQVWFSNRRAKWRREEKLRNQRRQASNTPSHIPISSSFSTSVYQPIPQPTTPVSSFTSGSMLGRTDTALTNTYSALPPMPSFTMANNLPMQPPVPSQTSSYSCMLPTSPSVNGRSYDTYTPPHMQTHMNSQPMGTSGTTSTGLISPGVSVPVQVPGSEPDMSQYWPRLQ
Sequence of Hypoxia-inducible factor 1-alpha (Homo sapiens) (Q16665 whole entry, looked up): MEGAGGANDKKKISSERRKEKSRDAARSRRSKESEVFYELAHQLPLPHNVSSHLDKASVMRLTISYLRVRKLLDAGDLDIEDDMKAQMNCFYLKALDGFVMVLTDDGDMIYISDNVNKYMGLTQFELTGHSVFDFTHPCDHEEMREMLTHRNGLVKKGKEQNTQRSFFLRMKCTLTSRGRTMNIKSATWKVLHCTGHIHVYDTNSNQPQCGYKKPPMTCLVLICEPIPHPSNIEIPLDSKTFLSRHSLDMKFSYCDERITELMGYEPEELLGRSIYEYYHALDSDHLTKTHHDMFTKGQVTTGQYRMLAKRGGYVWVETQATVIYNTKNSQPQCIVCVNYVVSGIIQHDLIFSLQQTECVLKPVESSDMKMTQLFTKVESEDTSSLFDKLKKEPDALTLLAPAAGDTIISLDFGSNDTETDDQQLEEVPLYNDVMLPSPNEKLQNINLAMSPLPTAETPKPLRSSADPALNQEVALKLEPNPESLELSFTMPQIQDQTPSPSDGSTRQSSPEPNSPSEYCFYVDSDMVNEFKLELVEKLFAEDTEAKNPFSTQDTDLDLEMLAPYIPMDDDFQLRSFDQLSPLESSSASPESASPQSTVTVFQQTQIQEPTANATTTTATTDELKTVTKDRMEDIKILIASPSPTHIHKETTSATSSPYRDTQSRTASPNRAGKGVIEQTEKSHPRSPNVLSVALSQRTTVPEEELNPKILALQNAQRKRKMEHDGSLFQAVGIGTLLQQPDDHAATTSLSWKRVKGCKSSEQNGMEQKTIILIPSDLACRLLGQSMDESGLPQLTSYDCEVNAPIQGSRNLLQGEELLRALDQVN

Consider `CCOC(=O)Cc1ccccc1`, for which the call in [1], in assay [2], in assay [3], in assay [4], in assay [5] and in [6] was inactive. The outcome in [7], in assay [8] and in [9] was inactive.

In the case of `Oc1ccc(Cc2ccc(O)cc2)cc1`, the result in assay [1], in [2], in [3], in assay [4], in assay [5] and in [6] was inactive. In addition, the result in assay [7] was inactive. Moreover, the AC50 was 61.6 µM (active) in assay [8] and 38.8 µM (active) in assay [9].

Take `C[N+](C)(C)Cc1ccccc1`: the call in assay [1], in [2], in assay [3], in [4], in assay [5] and in assay [7] was inactive. In addition, the compound was classed as inactive in [8].

Consider `CC(C=O)Cc1ccc2c(c1)OCO2` (centres undefined), for which the outcome in assay [1], in [2], in [3], in assay [4], in assay [5] and in assay [6] was inactive. The call in assay [7] and in assay [9] was inactive. Besides, in [8], the AC50 is 17 µM (active).

Consider `C[CH2][Hg][S]c1ccccc1C(=O)O`, for which the outcome in assay [1], in assay [2], in assay [3] and in assay [6] was inactive. The AC50 in [4] is 4.19 µM (active); in [5], 3.71 µM (active); in assay [7], 4.42 µM (active); in assay [9], 0.814 µM (active).

For `N#Cc1cccnc1`, the outcome in [1], in assay [2], in assay [3], in assay [4], in [5] and in assay [6] was inactive. Besides, the compound was classed as inactive in [7], in assay [8] and in assay [9].

With `Clc1cnc(Oc2ccc(Oc3ncc(Cl)cc3Cl)cc2)c(Cl)c1`, the outcome in [1], in assay [2], in [4], in [10], in assay [5] and in assay [6] was inactive. For the same compound, the compound was classed as inactive in [7] and in assay [9]. Also, the AC50 in [8] is 9.96 µM (active).

For `O=S(=O)(F)C(F)(F)C(F)(F)C(F)(F)C(F)(F)F`, the result in assay [1], in assay [2], in assay [3], in [4], in assay [6] and in [7] was inactive. For the same compound, the call in assay [8] and in assay [9] was inactive.

Consider `ClCCN1CCOCC1`, for which the compound was classed as inactive in [1], in assay [2], in [3], in [4], in [5] and in assay [7]. Further, the result in assay [8] and in assay [9] was inactive.

On to `[F][Sn]([c]1ccccc1)([c]1ccccc1)[c]1ccccc1`, for which the compound was classed as inactive in [1], in [2] and in [4]. The AC50 in assay [3] is 0.327 µM (active); in [5], 0.339 µM (active); in assay [7], 0.346 µM (active).

Turning to `O=C(O)CC(O)(CC(=O)O)C(=O)O`, the call in assay [1], in assay [2], in [4], in assay [10], in assay [5] and in assay [6] was inactive. Further, the compound was classed as inactive in assay [7], in assay [8] and in [9].

Regarding `O=C(CCl)Nc1ccccc1`, the AC50 is 134 µM (active) in [1]; 69.2 µM (active) in [3]; 56.4 µM (active) in [5]; 72.6 µM (active) in [7]; 33.4 µM (active) in assay [8]; 3.66 µM (active) in [9]. Besides, the call in assay [2], in [4] and in assay [6] was inactive.

Take `CCOc1cc(C=O)ccc1O`: the outcome in assay [1], in assay [2], in assay [3], in [4], in assay [7] and in assay [8] was inactive.

`Cc1cccc(OP(=O)(Oc2cccc(C)c2)Oc2cccc(C)c2)c1`: the compound was called inactive in assay [1], in assay [2], in assay [3], in assay [4], in [6] and in assay [7]. Also, the outcome in assay [9] was inactive. Moreover, the AC50 in assay [8] is 1.32 µM (active).

In the case of `O=c1[nH]c2ccccc2n1C1CCN(CCCC(c2ccc(F)cc2)c2ccc(F)cc2)CC1`, the compound was classed as inactive in assay [1], in [2], in assay [4], in assay [10], in assay [5] and in assay [7]. Besides, in [8], the compound was called inactive.

As to `Cc1cccc(N=Nc2ccc(N(C)C)cc2)c1`, the compound was classed as inactive in assay [1], in assay [2], in assay [3], in assay [4], in assay [5] and in assay [6]. Moreover, the outcome in assay [7] and in [9] was inactive.

On to `Oc1c(Cl)cc(Cl)cc1Cl`, for which the compound was called inactive in assay [1], in assay [2], in assay [10], in assay [5], in assay [6] and in [7]. In addition, the compound was classed as inactive in [8]. For the same compound, the AC50 in assay [3] is 41.6 µM (active).

Turning to `O=NN1CCCCCC1`, the compound was classed as inactive in assay [1], in [2], in assay [3], in assay [4], in assay [5] and in assay [7]. Moreover, the AC50 in assay [8] was 53 µM (active).

Consider `Cc1ccccc1OP(=O)(Oc1ccccc1C)Oc1ccccc1C`, for which the call in [1], in assay [2], in assay [3], in assay [4], in [6] and in assay [7] was inactive. Further, the call in assay [9] was inactive. Besides, the AC50 in [5] was 10.8 µM (active); in assay [8], 0.0902 µM (active).

With `Cc1cccc(C)c1NC(=O)CN1CCCC1=O`, the outcome in assay [1], in [2], in assay [3], in [4], in assay [5] and in [7] was inactive. Moreover, the call in assay [9] was inactive.

For `C[C@H]1C(=O)O[C@@H]2CCN3CC=C(COC(=O)[C@](C)(O)[C@]1(C)O)[C@H]23`, the compound was classed as inactive in assay [1], in [2], in assay [4], in assay [10], in assay [5] and in [7]. Also, the compound was called inactive in assay [8] and in assay [9].

Turning to `C[C@@H]1O[C@@H](O[C@H]2C[C@@H](O)[C@]3(CO)[C@H]4[C@H](O)C[C@]5(C)[C@@H](C6=CC(=O)OC6)CC[C@]5(O)[C@@H]4CC[C@]3(O)C2)[C@H](O)[C@H](O)[C@H]1O`, the compound was called inactive in [1], in assay [2], in assay [5], in assay [7] and in assay [9]. For the same compound, the values for the AC50 in assay [4] and in assay [8] were 0.0716 µM (active) and 0.137 µM (active), respectively.

In the case of `COC(=O)Nc1cccc(OC(=O)Nc2cccc(C)c2)c1`, the call in [2], in [3], in assay [4], in [5], in assay [7] and in [8] was inactive. For the same compound, in [9], the result was inactive.

As to `N#Cc1ccccc1Cl`, the compound was classed as inactive in assay [2], in [3], in [4], in assay [10], in assay [7] and in assay [9].

As for `O=C=Nc1ccc(Cl)cc1`, the call in assay [2], in assay [3], in assay [4], in assay [10], in [7] and in assay [9] was inactive.

On to `O=C(Cl)OCCOCCOC(=O)Cl`, for which the compound was classed as inactive in assay [2], in assay [3], in assay [4], in assay [5], in assay [7] and in [8].

In the case of `Nc1ccc(N)cc1`, the outcome in assay [2], in assay [3], in assay [4], in assay [5] and in assay [7] was inactive. In addition, in assay [3], the AC50 is 100 µM (active).

Consider `CCOCn1c(-c2ccc(Cl)cc2)c(C#N)c(Br)c1C(F)(F)F`, for which the compound was classed as inactive in [2], in [3] and in assay [6]. Besides, the AC50 was 184 µM (active) in assay [4]; 34.7 µM (active) in [5]; 2.77 µM (active) in assay [7]; 0.46 µM (active) in [8]; 4.17 µM (active) in [9].
